# A selection: hits, their analogues and other compounds. The true share with any hit is near 1.2%.
# RXFP1 antag: qHTS Assay for Antagonists of the Relaxin Receptor RXFP1 | 350,000 tested, 0.59% active | activity change, negative = inhibition, % at 57.5 µM | Relaxin receptor 1 (Homo sapiens), Q9HBX9 | HEK293-RXFP1, relaxin-stimulated cAMP HTRF, 30 min; stronger effect = lower value | AID 1259400, 2018;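 active = activity change of -60% or lower, but not beyond a set lower limit; inconclusive = change between -60% and -40%, or beyond the set limit; inactive = change above -40%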; note: % is set by controls: 0 for no effect and ±100 for the full control effect
# Target sequence (Q9HBX9 whole entry, looked up): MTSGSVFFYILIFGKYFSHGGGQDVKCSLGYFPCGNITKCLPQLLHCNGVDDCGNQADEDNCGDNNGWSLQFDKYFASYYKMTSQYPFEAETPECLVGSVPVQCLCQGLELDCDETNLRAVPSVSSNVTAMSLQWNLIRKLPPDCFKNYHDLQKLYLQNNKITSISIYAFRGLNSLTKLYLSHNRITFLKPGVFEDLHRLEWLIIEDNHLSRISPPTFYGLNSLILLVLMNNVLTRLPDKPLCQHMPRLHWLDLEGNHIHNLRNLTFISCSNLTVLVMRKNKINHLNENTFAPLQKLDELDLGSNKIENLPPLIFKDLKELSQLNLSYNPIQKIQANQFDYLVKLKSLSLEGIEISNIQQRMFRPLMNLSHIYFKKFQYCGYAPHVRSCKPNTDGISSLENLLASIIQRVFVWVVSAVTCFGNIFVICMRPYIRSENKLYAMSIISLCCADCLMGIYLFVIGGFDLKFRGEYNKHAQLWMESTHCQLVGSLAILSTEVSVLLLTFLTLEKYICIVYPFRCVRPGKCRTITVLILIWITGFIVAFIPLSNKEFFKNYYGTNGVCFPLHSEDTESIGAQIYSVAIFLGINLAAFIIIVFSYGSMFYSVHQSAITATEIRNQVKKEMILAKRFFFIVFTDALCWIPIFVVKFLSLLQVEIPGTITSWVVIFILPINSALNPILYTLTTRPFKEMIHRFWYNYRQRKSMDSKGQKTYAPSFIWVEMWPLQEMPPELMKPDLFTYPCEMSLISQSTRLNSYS
# gsp ag: qHTS for Agonist of gsp, the Etiologic Mutation Responsible for Fibrous Dysplasia/McCune-Albright Syndrome: qHTS; Potency, µM (top dose mostly 76.9 µM), without a hit: at the top dose activation (cAMP increase), usual class: activators; AID 624287, 2012; 340,000 tested, 0.13% active; gsp mutant cells, cAMP HTRF, 30 min; active = well fitted activation curve with a large enough effect; inconclusive = small, poorly fitted or top-dose-only effect, or another doubt; inactive = no such curve, though single readings can be large or run the other way; cell line not stated here;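 note: phosphodiesterase inhibitor Ro 20-1724 added with compounds to block cAMP breakdown; potency is the fitted concentration of half-maximal effect; nearly all actives have a fitted effect of over 60% in size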
#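 Cells in DMEM/10% FBS with G418 were pretreated with compounds in DMSO plus […] (300 uM stock) for 30 min at 37C. cAMP was measured by HTRF (cAMP-d2 plus anti-cAMP antibody-K) after 30 min at room temperature.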
# RXFP1 agonist: qHTS Assay for Agonists of the Relaxin Receptor RXFP1 | Potency, µM (highest dose often 57.5 µM), for the others: at the top dose activation, usual class: activators | HEK293T-RXFP1 cAMP TR-FRET, 30 min; response scale: percent of porcine relaxin response, buffer zero | Relaxin receptor 1 (Homo sapiens), Q9HBX9 | 370,000 tested, 0.3% active | AID 2676, 2010; active = well fitted activation curve with a large enough effect; inconclusive = small, poorly fitted or top-dose-only effect; note: potency is the fitted concentration of half-maximal effect; % is set by controls: 0 for no effect and ±100 for the full control effect; nearly all actives have a fitted effect of over 60% in size
#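 cAMP rise read by TR-FRET after 30 min, 37C compound exposure (up to 58 uM) in RXFP1-transfected HEK293 cells with Ro 20174 present. EC50 from Hill-equation fits, with 29 nM porcine relaxin as 100% and buffer as basal.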
# gsp antagonist: qHTS for Antagonists of gsp, the Etiologic Mutation Responsible for Fibrous Dysplasia/McCune-Albright Syndrome: qHTS; 340,000 tested, 0.4% active; Potency, µM (highest dose often 76.9 µM), without a hit: at the top dose activity change, negative = inhibition, usual class: inhibitors; gsp-mutant cells, cAMP HTRF, 30 min; AID 624288, 2012; calls by dose curve; cell line not stated here;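 note: intracellular cAMP measured with PDE inhibitor Ro 20-1724 present during compound exposure; potency is the fitted concentration of half-maximal effect; % is set by controls: 0 for no effect and ±100 for the full control effect; nearly all actives have a fitted effect of over 65% in size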
#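 Measurement of cellular cAMP by homogeneous time-resolved fluorescence following a 30 min compound exposure at 37C. The PDE inhibitor […] was present throughout; the assay buffer was DPBS with 0.05% BSA and 0.005% Tween 20.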
# Akt phos inh: HTS Assay for Inhibitors of Akt Phophorylation: Primary Screen. AID 651550, 2012. activity change, % for hits at 50 µM. Neuro2A IGF-stimulated pAkt S473 HTRF, 20 min; stronger effect = lower value. 360,000 tested, 0.32% active; in the data active = activity change below about -80%; inconclusive = mostly about -51% to -80%; note: % is set by controls: 0 for no effect and ±100 for the full control effect
#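 Neuro2A cells in DMEM with 0.5% FBS, overnight at 37 deg C, given compound at single 50 µM final, then IGF (6 nM final) for 20 min at 37 deg C. Lysed; phospho-Akt Ser473 by HTRF after 24 h, 665/615 ratio.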
# Numbers without * were called inactive; i = inactive; ? = inconclusive; · = not tested or not shown; [ ] = another dose, or the depositor's remark.
SMILES,RXFP1 antag,gsp ag,RXFP1 agonist,gsp antagonist,Akt phos inh
COCCNC(=O)c1ccc(-n2c(-c3ccccc3)cc3c2CCCCC3)cc1,-14,·,3%,·,·
COc1ccc(OC)c(NC(=O)c2c(C)oc3ncnc(N4CCOCC4)c23)c1,8,·,0%,·,·
CCOC(=O)N1CCN(c2ccc(C(C)=O)cc2F)CC1,1,-52%,0%,-7%,i
Cc1ccc(Cl)c2sc(NC(=O)CS(=O)(=O)c3ccc(Cl)cc3)nc12,-11,·,0%,·,·
CCCOc1ccc(CN2C(=O)C(=O)c3cccc(C)c32)cc1,-13,·,-2%,·,·
Cc1cc2c(c3oc(=O)c4ccccc4c13)CN(Cc1ccc(F)cc1)CO2,2,·,12%,·,·
S=c1nc2c(n[nH]1)c1ccccc1n2CCc1ccccc1,-115*,-40%,3%,1%,i
CC1(C)NC(=O)N(CC(=O)Nc2ccc(-n3cnnn3)cc2)C1=O,-71*,-31%,·,11%,i
Cc1ccc(S(=O)(=O)N(CC(=O)Nc2ccccc2C(=O)O)c2ccc(Cl)cc2)cc1,-76*,3%[15.4 µM],4%,?,i
O=C(CNC(=O)N1CC(=O)Nc2ccccc21)Nc1ccc(Cl)cc1,-61*,-55%,1%,-10%,i
COc1cc(C2C(C#N)=C(N)Oc3cc(C)n(CCc4ccccc4)c(=O)c32)cc2c1OCO2 (stereo unspecified),5,16%,2%,24%,-88%*
COc1ccc(-c2nnc(SCC(=O)NC3CCCC3)nc2-c2ccc(OC)c(OC)c2)cc1OC,-70*,·,0%,·,·
O=C(Nc1ccc(Cl)c(Cl)c1)Oc1ccc(NC(=O)c2ccco2)cc1,7,-14%,-1%,40µM*,i
Nc1ccc(N2CCN(c3ncc(C(F)(F)F)cc3Cl)CC2)c(C(F)(F)F)c1,·,·,1%,·,·
CCc1ccc(S(=O)(=O)Nc2ccc3oc(C)c(C(=O)OCCOC)c3c2)cc1,-20,·,6%,·,·
Cn1c(=O)c2sccc2n2c(CCCC(=O)NCCc3ccc(S(N)(=O)=O)cc3)nnc12,20,52%[15.4 µM],28µM*,2%,i
c1ccc2c(c1)oc1c(NCCCN3CCOCC3)ncnc12,-7,?,2%,8%,-109%*
COc1ccc(-c2oc3ncn4nc(Cc5ccccc5)nc4c3c2-c2ccc(OC)cc2)cc1,-17,-36%,2%,10µM*,?
CCOC(=O)c1cccc(NC(=O)c2cc3sccc3n2Cc2ccc(Cl)cc2)c1,·,·,17%,·,·
CC1CCCN(S(=O)(=O)c2ccc3c(c2)n(C)c(=O)c(=O)n3C)C1 (stereo unspecified),8,14%,6%,50µM*,i
Cc1ccc(-c2c(CN3CCN(c4cccc(C)c4)C(C)C3)csc2C)cc1 (stereo unspecified),9,·,2%,·,·
O=[N+]([O-])c1cccc(CSc2nnc3ccccn23)c1,3,26%[15.4 µM],25µM*,·,i
O=[N+]([O-])c1ccc(C=NNC(=S)NN=Cc2ccc([N+](=O)[O-])cc2)cc1,-62*,-46%,·,-24%,i
CC1CCN(C(=O)CSc2nc(-c3ccccc3)no2)CC1,-7,·,1%,·,·
Cc1ccc(N/C(N)=N/c2nc(C)cc(N3CCCCC3)n2)c(C)c1,-83*,9%[15.4 µM],0%,-14%,i
SMILES,RXFP1 antag,gsp ag,RXFP1 agonist,gsp antagonist,Akt phos inh
COc1ccccc1C(=O)NCCC(=O)Nc1nc2ccccc2[nH]1,-86*,9%[15.4 µM],1%,-1%,i
O=C(CSc1nc2ccccc2o1)Nc1nncs1,-2,-5%,0%,-1%,-116%*
CCCCNC(=O)CSc1nc2nc(C)c(Cc3ccccc3C)c(C)n2n1,-6,·,0%,·,·
C=CCOc1cccc(C2/C(=C(\O)c3ccc4c(c3)OCCO4)C(=O)C(=O)N2CCN2CCOCC2)c1 (stereo unspecified),56,?,25µM*,17%,i
CC(=O)c1c(C)[nH]c(C(=O)CSc2nc3ccccc3n2C)c1C,-7,-37%,0%,?,-85%*
Cc1ccc(NC(=O)C2CCN(c3nc4ccccc4[nH]3)CC2)c(C)c1,-4,·,0%,·,·
CCOC(=O)c1ccccc1NC(=O)N1CCOc2ccc(Cl)cc21,?,·,-1%,·,·
Cc1ccc2c(c1)c(=O)c(C(=O)c1ccc3c(c1)OCO3)cn2Cc1cccc(F)c1,-33,·,1%,·,·
CCOC(=O)N1CCN(C(=O)CSCC(=O)Nc2nc(-c3ccc(C)cc3)cs2)CC1,1,-4%,0%,32µM*,i
COc1ccc(S(=O)(=O)NC2CCCCC2)cc1C,16,-67%,1%,-7%,i
CC(C)c1ccc(NC(=O)CSc2nc(=O)n(Cc3ccccn3)c3c2CCC3)cc1,-11,·,1%,·,·
CCOc1c(N2CCOCC2)cnn(C)c1=O,-12,·,·,·,·
CCCCc1c(O)nc(SCC(=O)N2CCOCC2)n(-c2ccccc2C)c1=O,2,-6%,2%,-3%,-113%*
Cc1cc(C)c(C(=O)CC2(O)C(=O)Nc3ccccc32)cc1C (stereo unspecified),-6,4%,0%,5%,-116%*
Cc1cccc(C)c1NC(=O)CSc1nc(C)c(CC(=O)c2ccc(Br)cc2)c(C)c1C#N,-14,?,2%,19%,-102%*
CCOc1ccc(CNC(=O)c2cccn2-c2nnc(N3CCCCC3)s2)cc1OC,·,·,-2%,·,·
O=C(NCc1ccccn1)c1ccc(CS(=O)(=O)Cc2ccc(Cl)cc2)o1,-8,-18%,2%,0%,-126%*
CCOC(=O)C/C(C)=N\Nc1nc(-c2ccccc2)cs1,-19,7%[15.4 µM],-2%,8.9µM*,i
CCc1cc(/C(Cc2csc(C)n2)=N/O)c(O)cc1O,-4,-18%,0%,-15%,-104%*
N#C/C(=C(/O)COC(=O)CSc1ccc(Cl)cc1)c1nc2ccccc2[nH]1,-11,-1%[15.4 µM],0%,-5%,i
NC(=S)N/N=C1\CC(c2ccc3c(c2)OCCCO3)Oc2ccc(F)cc21 (stereo unspecified),-61*,-14%,-5%,-33%,i
Cc1ccc(CNC(=O)C2CCN(c3nn4cc(-c5ccc(F)cc5)nc4s3)CC2)cc1,-1,·,0%,·,·
Cc1ccc(S(=O)(=O)c2cc3c(=O)n4ccccc4nc3n(C3CCCC3)c2=N)cc1,-84*,-33%,-1%,-3%,i
Cn1nnnc1SCCCNCc1ccccc1OCc1ccc(F)cc1,0,·,0%,·,·
COc1ccc2cc(C#N)c(N3CCN(C(=O)c4ccccc4C)CC3)nc2c1,10,-22%,-2%,40µM*,i
Cc1ccc(-n2ncc3c(NCCCN4CCOCC4)ncnc32)cc1C,-19,·,7%,·,·
